# Screening results as filed in PubChem BioAssay.
# Shown are actives, neighbours in structure and some others; about 11% of the full set was active somewhere.
# HP1b binding inh: inhibitors of HP1-beta chromodomain binding to methylated histone tails; AlphaScreen HP1-beta / biotin-H3K9me3 peptide binding; Potency, µM (titrated, usually from 114 µM), for the others: at the top dose activity change, negative = inhibition, usual class: inhibitors; P83916; 390,000 compounds, 0.56% hits; also: nearly all actives have a fitted effect of over 70% in size
# Target sequence (P83916 whole entry, looked up): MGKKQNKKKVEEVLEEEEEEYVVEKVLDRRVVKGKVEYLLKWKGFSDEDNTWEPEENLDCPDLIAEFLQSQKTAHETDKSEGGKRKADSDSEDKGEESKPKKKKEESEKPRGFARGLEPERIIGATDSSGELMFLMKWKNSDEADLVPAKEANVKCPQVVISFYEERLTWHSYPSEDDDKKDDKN
#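 HP1-beta protein (50 nM final) preincubated 30 min at room temperature with biotinylated H3(1-18)K9me3 peptide (50 nM) in PBS pH 7.4, 0.01% Tween-20, then compound added for 30 min. AlphaScreen streptavidin donor/nickel chelate acceptor beads (10 ug/mL final), 30 min dark, luminescence read.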
# G9a block: blocks human histone lysine methyltransferase G9a; G9a H3K9 monomethylation, AlphaScreen, 2 h; Potency, µM (titrated, usually from 102 µM), without a hit: top-dose activity, negative = inhibition, most hits filed as inhibitors; 350,000 compounds, 8.8% hits; AID 504332; also: % is scaled to controls: 0 for no effect and ±100 for the full control effect; nearly all actives have a fitted effect of over 75% in size
# Target sequence (Q96KQ7 913-1193 limits assumed): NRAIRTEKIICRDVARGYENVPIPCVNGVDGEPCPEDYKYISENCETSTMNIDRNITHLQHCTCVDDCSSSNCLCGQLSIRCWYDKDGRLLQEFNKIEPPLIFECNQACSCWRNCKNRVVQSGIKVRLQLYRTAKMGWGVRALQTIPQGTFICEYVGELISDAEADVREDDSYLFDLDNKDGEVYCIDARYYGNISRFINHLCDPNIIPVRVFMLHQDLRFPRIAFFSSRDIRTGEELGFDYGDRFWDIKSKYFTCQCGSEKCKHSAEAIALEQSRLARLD
#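 Enzyme 20 nM + cpd, 15 min RT; add b-H3K9 pep 500 nM / SAM 20 uM; 2 h RT; anti-H3K9me1 Ab 0.5 ug/mL + SA donor / anti-rabbit acceptor beads 20 ug/mL each, 10 min; AlphaScreen read.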
# JMJD2A Tudor: inhibitors of human JMJD2A Tudor domain; O75164; AlphaScreen JMJD2A-Tudor / H3K4me3 peptide binding; Potency, µM (highest dose often 114 µM), inactives show at the highest dose activity change, negative = inhibition, hits mostly inhibitors; 390,000 compounds, 4.4% hits; AID 504339; also: % is scaled to controls: 0 for no effect and ±100 for the full control effect; nearly all actives have a fitted effect of over 50% in size
# BAZ2B block: inhibitors of human BAZ2B bromodomain; Q9UIF8; AlphaScreen BAZ2B-H3K14Ac peptide displacement; Potency, µM (titrated, usually from 114 µM), for the others: at the highest dose activity change, negative = inhibition, usual class: inhibitors; 360,000 compounds, 4.4% hits; also: % is scaled to controls: 0 for no effect and ±100 for the full control effect; nearly all actives have a fitted effect of over 60% in size
#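 Inhibition is scored as reduced AlphaScreen emission. The BAZ2B/b-H3(5-23)K14Ac complex (50 nM each) in PBS pH 7.4, 0.01% Tween-20 meets compound (up to 110 uM) for 30 min at RT before bead addition.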
# L3MBTL1 block: L3MBTL1 (human) inhibition. Potency, µM (doses to about 57.1 µM), inactives show at the highest dose activity, negative = inhibition, hits mostly inhibitors. 230,000 compounds, 0.66% hits. AlphaScreen L3MBTL1–H3K9me1 peptide binding; also: % is scaled to controls: 0 for no effect and ±100 for the full control effect; nearly all actives have a fitted effect of over 60% in size
#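 Displacement of a biotinylated histone H3(1-15) peptide monomethylated at Lys9 (75 nM) from L3MBTL1 (50 nM) was measured by AlphaScreen after a 30 min room-temperature compound incubation; cefsulodin titration served as intraplate control.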
# Active calls of the source: *; ? = inconclusive; . = no result given; ! = repeats disagree; [ ] = dose if it differs, or a comment. Calls follow the shape of the dose curve; as a rule, active = well fitted inhibition curve with a large enough effect; inconclusive = small, poorly fitted or top-dose-only effect; inactive = no such curve, though single readings can be large or run the other way. Potency is read from the fitted curve at half-maximal effect.
SMILES,HP1b binding inh,G9a block,JMJD2A Tudor,BAZ2B block,L3MBTL1 block
COc1ccc(-c2noc(CCC(=O)NCc3cccnc3)n2)cc1OC,46%,71µM*,12%[57.1 µM],5%,-7%
CC(C)(C)CC(=O)Nc1nnc(C(F)(F)F)s1,23%,-2%[59 µM],-7%,-3%,5%
COc1ccc(CNCC(=O)Nc2sccc2C#N)cc1,22%,28µM*,-7%[11.4 µM],50µM*,-19%
CCCCn1c2ccccc2c2nnc(SCC(=O)Nc3ccc(NC(C)=O)cc3)nc21,6%,?,?,-12%,.
COc1cccc(-c2nc(CS(=O)(=O)CC(=O)Nc3cccc(C(C)=O)c3)c(C)o2)c1,0%,14%,?,?,.
CCOC(=O)c1c(NC(C)=O)c2c3c(sc2n1Cc1cc(C)ccc1C)CCCC3,15%,5%[59 µM],-13%,4%,.
CN(C)CCOC(=O)C12CC3CC(C1)CC(C(=O)OCCN(C)C)(C3)C2,23%,56µM*,3%,1%,-25%
Oc1c(C(Nc2nc3ccccc3s2)c2ccco2)ccc2cccnc12 (centres undefined),-4%,25µM*,?,50µM*,-27%
Cc1nc2ncccn2c1-c1csc(Nc2ccc(O)cc2)n1,20%,11µM*,-25%,?,-21%
CCOC(=O)c1ccc(NS(=O)(=O)c2ccc(Br)s2)cc1,38%,5%[59 µM],-12%,0%,.
Cc1nc2scc(C)n2c(=O)c1S(=O)(=O)NC(C)c1ccccc1 (centres undefined),14%,18%,25µM*,0%,.
Cc1cccc(CN2CCN(C(=O)c3cccc4ccccc34)CC2)c1,?,23%[0.501 µM],2.2µM*,56µM*,-1%[2.29 µM]
O=C(NN=C1CCCCCCC1)c1ccc(F)cc1,-9%,-8%,?,-13%,5%[11.4 µM]
CNC(C)C#Cc1ccc2sc3cccc(OC)c3c(=O)c2c1 (centres undefined),27%,71µM*,-22%,-7%,3%
CC(=O)Nc1ccc(C(=O)NC2CCSc3ccccc32)cc1 (centres undefined),26%,14µM*,-22%,-10%,.
O=c1[nH]c2ccc(S(=O)(=O)N3CCN(c4ccccc4F)CC3)cc2s1,31%,14µM*,-16%,-29%,1%
CC[N+](C)(CC)CCC(c1ccccc1)C1CCCCC1 (centres undefined),?,?,?,50µM*,-3%
CC(=O)c1cccc(S(=O)(=O)NCCC(=O)Nc2ccc(S(N)(=O)=O)cc2)c1,35%,50µM*,9%,19%,.
OC(CNCc1ccncc1)c1ccccc1 (centres undefined),-13%,22%[59 µM],?,4%,8%
Cc1ccc(Nc2nnc(-c3ccc(C)c(S(=O)(=O)N4CCOCC4)c3)c3ccccc23)c(C)c1,14%,-46%[59 µM],-21%,-19%,.
CCn1c(=S)sc2c(=O)n(-c3ccccc3)c(=S)[nH]c21,3%,10µM*,-18%,-1%,.
FC(F)(F)c1ccc(-c2nc(=S)[nH][nH]2)cc1,24%,3.5µM*,22µM*,-19%,.
COc1ccc(-n2c(CN3CCN(c4ccccc4)CC3)nc3ccc([N+](=O)[O-])cc3c2=O)c(OC)c1,?,40µM*,?,-38%,.
Cc1ccc(-c2nn(-c3cccc(F)c3)cc2CNCc2cccnc2)o1,2%,.,?,-36%,-19%
COc1cccc(NC(=O)CSc2nc3cc(OC)c(OC)cc3c3nc(-c4ccccc4)nn23)c1,27%,?,-12%,.,.
SMILES,HP1b binding inh,G9a block,JMJD2A Tudor,BAZ2B block,L3MBTL1 block
CC(C)Oc1ccc(C(=O)Nc2ccccc2N2CCCC2)cc1,?,45µM*,-5%[11.4 µM],?,.
Cc1nc(NC(=O)c2cc3ccccc3o2)sc1C,6%,21%,-12%,56µM*,.
COc1ccccc1N1CCN(C(=O)c2cc(-c3ccc(C)c(F)c3)on2)CC1,39%,?,-13%,-4%,.
O=C(Nc1ccc(S(=O)(=O)N2CCOCC2)cc1)c1ccc(Br)o1,37%,1%[12.7 µM],-4%,9%,4%[11.4 µM]
CCN1CCN(CC(=O)N/N=C/c2ccc(F)cc2F)CC1,?,2.8µM*,2.8µM*,50µM*,6%
CN(Cc1cnccn1)C(=O)CC1C(=O)NCCN1Cc1cccc(F)c1 (centres undefined),16%,.,-23%,-6%,.
Cc1ccc(-n2nnnc2CNC(=O)c2ccccc2)cc1C,28%[57 µM],2%[59 µM],-14%,8%,.
Cc1cccc(-c2nsc(SCC(=O)N3CCCC3)n2)c1,3%,40µM*,2%,-5%,0%
Clc1ccccc1OCCSc1nnc(-c2cccs2)o1,193%,72%[59 µM],110%,111%,.
CCCS(=O)(=O)N1CCN(Cc2ccncc2)CC1,?,?,20µM*,35µM*,.
O=C(Cn1nnc(-c2ccc(Cl)cc2)n1)NCc1ccco1,22%,?,-32%,50µM*,-5%[11.4 µM]
COc1ccc(C(=O)NCC(=O)OCC(=O)N2N=C(c3ccc(Cl)cc3)CC2c2ccco2)cc1OC (centres undefined),17%,20µM*,-35%,-27%,7%
Fc1cnc(Cl)nc1NC1CCCCC1,14%,-6%,?,2%,.
O=C(CN1C(=O)CCc2cc(S(=O)(=O)N3CCOCC3)ccc21)NCc1ccc(F)cc1,20%,24%[59 µM],-16%,-3%,.
O=C(C1CC(=O)N(c2ccc(F)cc2)C1)N1CCN(c2ccc(F)cc2)CC1 (centres undefined),9%,.,-17%,-13%,.
Cc1ccc(NC(=O)CCCN2C(=O)/C(=C/C=C/c3ccccc3)SC2=S)cc1,-24%,-2%[59 µM],-12%[57.1 µM],-11%,-5%
CC(=O)c1cccc(-n2c(=O)c3c4c(sc3n(CC(=O)c3ccc(Cl)cc3)c2=O)CN(C(C)=O)CC4)c1,7%,-15%[59 µM],-15%,1%,.
CCCCC(=O)OCC(=O)[C@]1(O)Cc2c(O)c3c(c(O)c2[C@H](OC2CC(NC(=O)C(F)(F)F)C(O)C(C)O2)C1)C(=O)c1c(OC)cccc1C3=O (some centres undefined),.,8.9µM*,.,.,.
Cc1cc(Br)ccc1NC(=O)c1cn(C2CCCC2)c(=O)c2c1c1ccccc1n2C,43%,-3%[59 µM],3%,1%,.
Cc1nn(-c2ccccc2)c(-n2cccc2)c1C(=O)NCCc1ccc(Cl)cc1,87%,56%[59 µM],11%,1%,.
CCn1c(=O)c2cc(C(=O)N(C)c3cc(C)ccc3C)sc2c2ccccc21,32%,-42%[59 µM],-17%,-30%,.
Cc1nc(SCCC(C)C)c([N+](=O)[O-])[nH]1,41%,28µM*,-19%,0%,.
O=C(c1ccc([N+](=O)[O-])cc1)N1CCN(c2cccc3[nH]ccc23)CC1,15%,50µM*,-24%,-25%,-8%
COc1cc([N+](=O)[O-])cc(/C=N/NC(=O)c2ccc(C)nc2)c1O,16%,21%[59 µM],?,10µM*,?
CNCCCOc1ccc(C)cc1OC,-37%,.,1.6µM*,40µM*,49%
COc1ccc(-c2ccc(/C=C3/C(=N)N4C(C)=CSC4=NC3=O)o2)c([N+](=O)[O-])c1,-30%,7.1µM*,?,?,-1%
CCOC(=O)c1c(C)[nH]c(N=Nc2cc(C(=O)O)cc(C(=O)O)c2)c1C,-21%,-23%[59 µM],-29%,?,.
Cc1cc(C)c(S(=O)(=O)NCC(c2ccc(N(C)C)cc2)N2CCOCC2)c(C)c1 (centres undefined),?,?,50µM*,40µM*,.
Nc1nc(Nc2ccc(Cl)cc2)nc(NCCO)c1[N+](=O)[O-],14%,50µM*,-1%,?,.
